GAA850 FXN act: frataxin GAA850 promoter activation. HEK293 lucGAA850 FXN promoter luciferase reporter, 24 h; percent of 10 µM SAHA response. activation, % at 6 µM. AID 540364. 0.56% of 360,000 active;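 active = activation above the average of all compounds screened plus 3 SD, cutoff fixed separately per campaign, cut at about 7.5% in these data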
HSF-1 act: increases HSF-1 driven luciferase reporter signal. NIH3T3-HGL HSF-1 luciferase reporter, MG132, 8 h; 100% = twice DMSO control signal. activation, % at 9 µM. 1.7% of 300,000 active. AID 504408;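 active = mean replicate activation of at least 50% with a set share of replicates each reaching 50%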
AHR act: human AHR activation; 2.5% of 320,000 active; AID 2796; AHR-responsive luciferase reporter cells, luminescence; activation, % at 5 µM; in the data active = activation above about 47%
Target sequence (P35869 whole entry, looked up): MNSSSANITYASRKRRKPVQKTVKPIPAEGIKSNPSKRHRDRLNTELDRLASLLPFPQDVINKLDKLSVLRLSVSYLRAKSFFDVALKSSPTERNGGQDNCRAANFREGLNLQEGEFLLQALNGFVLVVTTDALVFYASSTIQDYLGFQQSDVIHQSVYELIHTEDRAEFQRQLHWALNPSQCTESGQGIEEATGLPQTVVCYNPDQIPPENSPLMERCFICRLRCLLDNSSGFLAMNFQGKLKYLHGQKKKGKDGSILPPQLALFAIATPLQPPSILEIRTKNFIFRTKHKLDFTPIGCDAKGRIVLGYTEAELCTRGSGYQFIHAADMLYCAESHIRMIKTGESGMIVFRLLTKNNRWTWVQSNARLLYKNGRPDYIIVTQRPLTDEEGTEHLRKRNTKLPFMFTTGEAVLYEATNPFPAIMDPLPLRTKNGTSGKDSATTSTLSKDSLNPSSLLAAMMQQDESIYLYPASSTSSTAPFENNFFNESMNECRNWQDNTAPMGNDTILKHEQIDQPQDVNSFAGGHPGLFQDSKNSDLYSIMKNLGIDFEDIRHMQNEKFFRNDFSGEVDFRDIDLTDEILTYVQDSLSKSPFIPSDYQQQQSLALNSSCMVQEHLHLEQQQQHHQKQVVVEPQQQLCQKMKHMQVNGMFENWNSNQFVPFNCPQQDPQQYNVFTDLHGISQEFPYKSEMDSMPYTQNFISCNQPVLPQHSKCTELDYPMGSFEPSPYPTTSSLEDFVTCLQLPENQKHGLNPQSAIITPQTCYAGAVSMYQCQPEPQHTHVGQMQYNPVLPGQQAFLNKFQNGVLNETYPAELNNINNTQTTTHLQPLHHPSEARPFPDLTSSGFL
HSF1 inhib: HSF1 inhibition; NIH3T3-HGL HSE-luciferase, MG132-induced, luminescence 8 h; hits give low values; activity change, negative = inhibition, % at 7.5 µM (by protocol); 0.77% of 300,000 active;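 active = more than half of replicate wells show activity change below -50%, luminescence cut by over half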;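 note: luciferase reports HSF-1 transcriptional activity via heat shock element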
Of the large screens only hits and unclear results are named; the others gave an inactive call. Hits are enriched below; roughly 4.6% of the tested compounds scored in any of these assays.

O=C(NC1CCCCC1)C1CCN(c2nccs2)CC1	HSF1 inhib -57.9
CN(C(=O)c1ccc2nc(N)sc2c1)c1ccccc1	none
COc1ccc(C(=O)O/N=C(\N)c2ccccc2)cc1	none
CC(=O)c1c(C)[nH]c(C(=O)Nc2cc(F)ccc2C)c1C	AHR act 58
COc1cc(OC)cc(C(=O)Nc2nc3ccc(S(C)(=O)=O)cc3s2)c1	AHR act 49
CCCCC(=O)NC(c1ccc(C(C)C)cc1)c1ccc2cccnc2c1O (configuration not stated)	none
CC1CCCN(C(=O)C2(NC(=O)Nc3cccc(F)c3)CCCCC2)C1 (configuration not stated)	HSF1 inhib -86
CCCN(CCC)C(=O)Cn1c2ccccc2c2nc(=O)cc(C)n21	AHR act 50.5
Cc1cc(-c2n[nH]c(=S)n2/N=C/C=C/c2ccccc2)n[nH]1	HSF-1 act 57.1
COc1ccc(CNC(=O)c2ccc(CS(=O)(=O)c3ccc(Br)cc3)o2)cc1	HSF1 inhib -68
CCOc1ccc(NC(=O)CN(C)CC(=O)Nc2cc(Cl)ccc2C#N)cc1OCC	AHR act 55
CCNc1c(N)c(=O)oc2ccccc12	none
O=C(Nc1nc(-c2ccc(F)cc2)cs1)c1cccc(N2C(=O)CCC2=O)c1	AHR act 48
COP(=O)(OC)C(Nc1ccc([N+](=O)[O-])cc1)c1ccccc1 (configuration not stated)	none
N#C/C(=C(/O)c1ccc([N+](=O)[O-])o1)c1nc2ccccc2[nH]1	none
Cc1[nH]n(CCC#N)c(=O)c1CC(=O)N1CCN(c2ccccc2)CC1	HSF1 inhib -54
Cc1cc(C(=O)N/N=C/c2c[nH]c3ccccc23)c(C)o1	AHR act 56
Cc1csc(NC(=O)CCS(=O)(=O)c2ccc(Br)cc2)n1	none
COc1ccc(CC(N)c2csc(Nc3cc(NCCCO)ncn3)n2)cc1 (configuration not stated)	none (no result: HSF-1 act, AHR act, HSF1 inhib)
COc1ccc(-c2csc3ncn(-c4ccccc4OC)c(=O)c23)cc1OC	none
O=C(CCNC(=O)c1ccco1)Nc1ccc(F)c(Cl)c1	none
COc1cc(C(c2c(C(=O)O)[nH]c3ccccc23)c2c(C(=O)O)[nH]c3ccccc23)ccc1OCc1ccccc1	none
Cc1cccc(C)c1NC(=O)C(C)N1CCCC1 (configuration not stated)	HSF-1 act 75
OCCOCCn1c(C(CO)Nc2nc(-c3cccc(Br)c3)cs2)nc2ccccc21 (configuration not stated)	none
Cc1cc(N2CCN(C)CC2)nc2ccc(NC(=O)c3cccnc3Cl)cc12	HSF1 inhib -58.9
C=CCn1c(C(C)(C)C)nc2ccccc21	none
Cc1ccc(-c2noc(CCC(=O)Nc3cc(C)ccn3)n2)cc1	HSF-1 act 69
O=C1C(Nc2ccccc2)=C(NS(=O)(=O)c2ccccc2)C(=O)c2ccccc21	HSF-1 act 60, AHR act 57
Cc1cc(C)nc(Sc2nc(Cl)nc(N(c3ccccc3)c3ccccc3)n2)n1	HSF-1 act 54
CCC1CCCCN1C(=O)c1sc2ncnc(N(CC)CC)c2c1C (configuration not stated)	AHR act 59
CC(C)(C)c1ccc(OCCCC(=O)Nc2ccc(S(N)(=O)=O)cc2)cc1	HSF-1 act 56
CCCNC(=O)c1cccc(COc2ccccc2OC)c1	none
O=C(NNc1nc(-c2ccc(F)cc2)cs1)c1ccccc1	none
CNC(=O)c1sc(N2N=C3/C(=C/c4ccccc4)CCCC3C2c2ccccc2)nc1C (configuration not stated)	none
O=c1oc(-c2ccccc2F)nc2scc(-c3ccccc3)c12	none
CC(NC(=O)c1cc(-c2ccccn2)nc2ccc(Cl)cc12)C1CCCO1 (configuration not stated)	AHR act 52
Cn1cccc1/C=N/n1c(-c2ccccc2)n[nH]c1=S	none
CCCCc1nnc(NC(=O)C(C)Sc2nc(C)cc(=O)[nH]2)s1 (configuration not stated)	HSF-1 act 64
O=C(Nc1ccc2c(c1)oc1ccccc12)c1ccc2c(c1)OCO2	none
O=C(Nc1ccc2c(c1)C(=O)OC2)c1ccccc1Cl	none
Cc1ccc2nc(NC(=O)c3cccs3)sc2c1	AHR act 64 (no result: HSF-1 act, HSF1 inhib)
COc1ccc2[nH]c(C(=O)Nc3ccc(C)c(F)c3)cc2c1	none
COc1ccc2ccccc2c1C1NC(=O)c2ccccc2N1 (configuration not stated)	none (no result: AHR act)
Cn1ccnc1SCC(=O)Nc1sccc1C#N	AHR act 50.7
Clc1cccc(-c2cc3nc4c(c(N5CCOCC5)n3n2)CCCC4)c1	none
O=c1c2cc(Br)ccc2[nH]c(=S)n1Cc1ccccc1	none
Cc1nc(SC(C)C(=O)NCC2CCCO2)c2cc(-c3ccccc3)sc2n1 (configuration not stated)	HSF-1 act 71
CCOC(=O)C1=C(SCC(=O)Nc2ccccc2)NC(=O)C(C#N)C12CCCCC2 (configuration not stated)	none
COc1ccc(CCNc2cc(C)nc3c(-c4ccc(Cl)cc4)cnn23)cc1OC	AHR act 69
O=C(O)c1ccc(N/N=C/c2ccc(C(F)(F)F)cc2)cc1	HSF1 inhib -66
Cc1oc2ccc(OS(C)(=O)=O)cc2c1C(=O)OC(C)C	none
S=c1[nH]nc(COc2ccccc2)n1/N=C/C(Cl)=C/c1ccccc1	HSF-1 act 150.9
Cc1ccccc1Cn1ccc(NC(=O)c2nc3ncccn3n2)n1	none
CC(=O)NC(Cc1c[nH]c2ccccc12)C(=O)OCC(=O)Nc1cc(C)on1 (configuration not stated)	none
O=C(O)CN1C(=O)/C(=C\c2cc(Br)ccc2OCc2ccc(Cl)cc2Cl)SC1=S	AHR act 63.8
C=C1CCC[C@]2(C)C[C@H]3OC(=O)C(CNC(C)(CO)CO)[C@H]3CC12 (some centres not stated)	HSF-1 act 74
Cc1ccccc1/C=C1\OC(=O)c2ccccc21	none
C#CCSc1nnc(-c2ccc(OC)cc2)o1	HSF-1 act 66
Cc1ccc(C(C(=O)NC2CCCCC2)N(C(=O)Cc2c[nH]c3ccccc23)c2ccccc2)o1 (configuration not stated)	HSF-1 act 58
O=C1NC(c2ccc3c(c2)OCO3)Nc2ccccc21 (configuration not stated)	AHR act 145
O=C(Cc1ccccc1)NN=Cc1ccccc1	none (no result: HSF-1 act, AHR act, HSF1 inhib)
COc1ccc(C2C(CC(=O)O)=C(Nc3ccccc3)C(=O)N2c2ccccc2)cc1 (configuration not stated)	HSF-1 act 64
CCOc1ccccc1C(=O)Nc1nnc(C(C)C)s1	AHR act 57
Cc1ccccc1N1CCN(C2CCCN(C(=O)c3cc(CC(C)C)nn3C)C2)CC1 (configuration not stated)	none
Cc1ccsc1C(=O)NCC(=O)OCc1ccccc1	none
Cc1c(N=C2C=C(Br)C(=O)C(Br)=C2)c(=O)n(-c2ccccc2)n1C	none (no result: HSF-1 act, AHR act, HSF1 inhib)
COC(C)(C)[C@H](O)COc1c2ccoc2cc2oc(=O)ccc12	AHR act 57
COc1cc(OC)c(OC)cc1C#N	none
CC(CN1CCOCC1)OC(=O)C(c1ccccc1)c1ccccc1 (configuration not stated)	HSF1 inhib -63
COc1ccc(N2CCN(C(=O)[C@H](Cc3c[nH]c4ccccc34)NC(C)=O)CC2)cc1	HSF-1 act 62
Cc1ccc(C(=O)Nc2ccccc2C(=O)O)cc1S(=O)(=O)Nc1ccc(Br)cc1	none
CN(c1cccc(NC(=O)Nc2cccc(Cl)c2)c1)S(C)(=O)=O	HSF-1 act 66, AHR act 77
Cc1cccc2c(C(=O)N3CCN(c4ccccc4)CC3)cc(-c3ccncc3)nc12	HSF1 inhib -70
COc1ccc(C(=O)c2c[nH]cc2-c2ccccc2)cc1	HSF1 inhib -57

Bioassay records (PubChem BioAssay)
